Compound activity as filed in PubChem BioAssay.
MARV entry inh – Marburg virus entry inhibition. actives 1.8% (n = 300,000). Potency, µM (doses to about 37.8 µM), for inactives: at the highest dose activity change, negative = inhibition, hits mostly inhibitors. AID 540276. Marburg virus pseudotyped entry inhibition, cell reporter; calls by dose curve; tested in HEK293 cells; also: potency is read from the fitted curve at half-maximal effect
HCV inh – HCV inhibition; Huh7.5.1 HCVcc-Cre infection, luciferase reporter, 44 h; actives 3.4% (n = 340,000); AID 651820; Potency, µM (doses to about 41.8 µM), without a hit: at the highest dose activity change, negative = inhibition, usual class: inhibitors; active = well fitted inhibition curve with a large enough effect; inconclusive = small, poorly fitted or top-dose-only effect, or another doubt; inactive = no such curve, though single readings can be large or run the other way; also: potency is read from the fitted curve at half-maximal effect
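Seed cells (1,000/well) for 4 h; treat with compound and infect with HCVcc-Cre, moi about 0.5. Incubate 44 h, then detect luciferase activity.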
HCMV inh – human cytomegalovirus inhibition; HFF cells, HCMV-luciferase reporter, 72 h; hits give low values; activity change, negative = inhibition, % at 57.5 µM; actives 4.5% (n = 410,000); AID 1259415; in the data active = activity change below about -60%; inconclusive = no clear call, values can overlap the other calls; inactive = above about -39%
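Compounds were evaluated in HFFs infected with an HCMV luciferase reporter virus (MOI 1 PFU/cell). Luciferase in lysates collected 72 h post infection served as the replication measure.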
Vaccinia mCherry – vaccinia inhibition (mCherry reporter) | Vaccinia virus mCherry reporter infection, fluorescence | Potency, µM (series often up to 36.5 µM), for inactives: at the top dose activity change, negative = inhibition, usual class: inhibitors | actives 0.63% (n = 310,000) | AID 720579; calls by dose curve; tested in A549 cells; also: potency is read from the fitted curve at half-maximal effect; nearly all actives have a fitted effect of over 35% in size
VACV Venus inh – inhibitors of vaccinia virus (Venus reporter); Vaccinia virus Venus reporter expression, fluorescence; Potency, µM (doses to about 36.5 µM), without a hit: at the top dose activity change, negative = inhibition, most hits filed as inhibitors; actives 0.46% (n = 330,000); AID 720580; calls by dose curve; tested in A549 cells; also: potency is read from the fitted curve at half-maximal effect; nearly all actives have a fitted effect of over 30% in size
LASV entry inh – inhibitors of Lassa virus binding or cell entry | Potency, µM (titrated, usually from 37.9 µM), inactives show top-dose activity change, negative = inhibition, most hits filed as inhibitors | Lassa virus pseudotype entry inhibition, cell reporter | actives 1.2% (n = 300,000); calls by dose curve; tested in HEK293 cells; also: potency is read from the fitted curve at half-maximal effect; nearly all actives have a fitted effect of over 50% in size
* hit, by the source's call; [ ] = dose if it differs, or a comment. An excerpt weighted towards active compounds, which were near 7.8% of everything screened. % is scaled to controls: 0 for no effect and ±100 for the full control effect.

How did COc1ccccc1NC(=O)CSc1nnc(Cc2cccs2)n1C do in these assays?
MARV entry inh: -8%; HCV inh: 2%; HCMV inh: -5; Vaccinia mCherry: -14%; VACV Venus inh: -9%; LASV entry inh: -1%

Results for CC(=NNC(=S)Nc1ccccc1Cl)c1ccccn1 ?
MARV entry inh: inconclusive; HCV inh: inconclusive; HCMV inh: -99*; Vaccinia mCherry: inconclusive; VACV Venus inh: inconclusive; LASV entry inh: 0.25µM*

What do the screens show for `O=C(Nc1nc2ccc(F)cc2s1)c1ccccn1`?
MARV entry inh: inconclusive; HCV inh: inconclusive; HCMV inh: -98*; Vaccinia mCherry: inconclusive; VACV Venus inh: inconclusive; LASV entry inh: inconclusive

What do the screens show for `CCc1ccc(NC(=O)CN2C(=O)C(=O)c3ccccc32)cc1`?
MARV entry inh: inconclusive; HCMV inh: 42; Vaccinia mCherry: 4%; VACV Venus inh: 2%; LASV entry inh: 0%[46.1 µM]

Results for N=c1n(CCO)c2ccccc2n1CCOc1ccc(Cl)cc1Cl ?
MARV entry inh: 1%; HCV inh: inconclusive; HCMV inh: -2; Vaccinia mCherry: inconclusive; VACV Venus inh: 11µM*

How did CN=c1scc(-c2ccccc2F)n1/N=C/c1ccc(O)c(O)c1O do in these assays?
MARV entry inh: inconclusive; HCV inh: -22%; HCMV inh: -78*; Vaccinia mCherry: inactive; VACV Venus inh: -11%; LASV entry inh: inconclusive

How did Cc1nc2c(-c3ccccc3)cnn2c(N)c1-c1ccccc1 do in these assays?
MARV entry inh: inconclusive; HCV inh: inconclusive; HCMV inh: -91*; Vaccinia mCherry: inconclusive; VACV Venus inh: inconclusive; LASV entry inh: inconclusive

Results for COC(=O)C1=C(c2ccc(OC(F)(F)F)cc2)C[C@@H]2CC[C@H]1N2C(=O)N1CCCC1 ?
HCV inh: 13µM*; HCMV inh: inconclusive; Vaccinia mCherry: -14%; VACV Venus inh: inconclusive

Results for COc1ccc(OC)c(NC(=O)c2c(NCc3ccc(C)o3)sc3c2CCCCC3)c1 ?
HCMV inh: -33; Vaccinia mCherry: -10%[7.34 µM]; VACV Venus inh: -4%[7.34 µM]; LASV entry inh: 1%[46.1 µM]

Results for COC(=O)[C@H]1[C@H](CO)[C@H]2Cn3c(ccc(Br)c3=O)[C@H]2N1Cc1ccccc1Cl ?
HCMV inh: 7

What do the screens show for `Fc1ccc2[nH]c3c(N4CCc5ccccc5C4)ncnc3c2c1`?
MARV entry inh: inconclusive; HCV inh: 5µM*; HCMV inh: -40; Vaccinia mCherry: -19%[7.34 µM]; VACV Venus inh: -11%[7.34 µM]; LASV entry inh: inconclusive

How did O=C(N/N=C/C=C/c1ccccc1)C1CC1c1ccccc1 (centres undefined) do in these assays?
MARV entry inh: inconclusive; HCV inh: -18%; HCMV inh: 5; LASV entry inh: 0.13µM*

Results for CCc1cc2c3c(c1)C1(C(=O)N3C(C)(C)CC2C)C(C#N)=C(N)N2C(=C1C#N)Nc1ccccc12 (centres undefined) ?
MARV entry inh: inconclusive; HCV inh: inconclusive; HCMV inh: inconclusive; Vaccinia mCherry: inconclusive; VACV Venus inh: -30%; LASV entry inh: 13µM*

Results for Cc1ccc(-c2nc(CSCC(=O)NCCN3CCN(Cc4ccccc4)CC3)c(C)o2)cc1 ?
MARV entry inh: inconclusive; HCV inh: 13µM*; HCMV inh: -65*; LASV entry inh: inconclusive

Results for COc1ccc2c(c1)OCC(Cc1ccc(OC)c(O)c1)C2=O (centres undefined) ?
Vaccinia mCherry: -26%; VACV Venus inh: -16%

What do the screens show for `COc1ccc(CN(C)Cc2c(O)ccc3ccccc23)cc1`?
MARV entry inh: 2%[46.1 µM]; HCV inh: 2%; HCMV inh: 18; Vaccinia mCherry: -26%; VACV Venus inh: -10%; LASV entry inh: 15%[46.1 µM]

Results for CCN1C(=O)C(Cc2nc3ccccc3c(=O)n2-c2ccccc2)c2cc(Br)ccc21 (centres undefined) ?
MARV entry inh: inconclusive; HCMV inh: -70*; Vaccinia mCherry: -25%; VACV Venus inh: -11%; LASV entry inh: -14%[46.1 µM]

How did O=C(/C=C/c1cccc([N+](=O)[O-])c1)NC(=S)Nc1ccc(CN2CCOCC2)cc1 do in these assays?
MARV entry inh: 3%; HCV inh: 4%; HCMV inh: -72*; Vaccinia mCherry: -4%; VACV Venus inh: -17%; LASV entry inh: inconclusive

What do the screens show for `CC1=CC[C@@H](COc2ccccc2)O[C@@]2(C1)C(=O)N(Cc1ccc(F)cc1)c1cccc(Br)c12`?
MARV entry inh: -10%[14.2 µM]

Results for CCC(=O)N1CCN(c2ccccc2NC(=O)c2ccc(-c3cccc([N+](=O)[O-])c3)o2)CC1 ?
MARV entry inh: inconclusive; HCV inh: inconclusive; HCMV inh: 48; Vaccinia mCherry: inactive; VACV Venus inh: 12%; LASV entry inh: -15%

What do the screens show for `C(=C1c2ccccc2Oc2ccccc21)c1ccccc1`?
Vaccinia mCherry: -13%; VACV Venus inh: -9%

Results for CCOc1ccc2ncc(S(=O)(=O)c3ccc(C)cc3)c(N3CCC4(CC3)OCCO4)c2c1 ?
MARV entry inh: inconclusive; HCV inh: inconclusive; HCMV inh: -90*; Vaccinia mCherry: -29%; VACV Venus inh: inconclusive; LASV entry inh: inconclusive

How did CCOc1ccc(CNC(=O)CN2C(=O)CCn3nc(-c4cn(C)c5ccccc45)cc32)cc1OC do in these assays?
HCMV inh: 9; Vaccinia mCherry: -10%; VACV Venus inh: -10%; LASV entry inh: 1%[46.1 µM]

Results for O=C(NCCc1nnc2n1CCN(Cc1ccsc1)CC2)c1ccc(F)cc1 ?
Vaccinia mCherry: -20%; VACV Venus inh: -7%

Results for CC(C)OCC(O)CN1CCC(Cc2ccccc2)CC1 (centres undefined) ?
HCV inh: 14%; HCMV inh: inconclusive

Results for CC(C)Cc1nc(Nc2ccccc2C#N)c2nnn(Cc3ccccc3)c2n1 ?
MARV entry inh: inconclusive; HCV inh: 16µM*; HCMV inh: -28; Vaccinia mCherry: inactive; VACV Venus inh: -3%; LASV entry inh: inconclusive

Results for Cn1c(=O)c2c(nc(SCCN3CCOCC3)n2Cc2ccccc2)n(C)c1=O ?
MARV entry inh: 1.1µM*; HCV inh: -5%; HCMV inh: -11; Vaccinia mCherry: -19%; VACV Venus inh: -10%; LASV entry inh: -11%

What do the screens show for `Cc1cc(F)ccc1Nc1nc2ccccc2n2nnnc12`?
MARV entry inh: 8%[46.1 µM]; HCMV inh: -4; Vaccinia mCherry: -27%; VACV Venus inh: -23%; LASV entry inh: -2%[46.1 µM]

What do the screens show for `O=C(CCCCn1c(=O)c2ccccc2n(Cc2cccc(Cl)c2)c1=O)NCc1ccc2c(c1)OCO2`?
MARV entry inh: -11%[46.1 µM]; HCMV inh: -2; Vaccinia mCherry: -27%; VACV Venus inh: -13%; LASV entry inh: -7%[46.1 µM]
